Only some compounds are listed: those with a hit (about 7.6% of all), similar ones and a draw of the others.
Giardia killer – Giardia lamblia killing; Giardia lamblia trophozoite viability; activity change, % at 7.66 µM, hits read low; 0.15% of 340,000 active; AID 540267; in the data active means activity change below about -80%; inconclusive means between about -30% and that limit;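 further: parasites exposed to compound for two days anaerobically before the ATP read; on the % scale 0 is the no-effect control and ±100 the full control effect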
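Giardia lamblia trophozoites (100 cells/well) were incubated with compounds for 48 h at 37 deg C under anaerobic conditions. Viability was read as ATP content by one-step luminescence after 15-30 min at room temperature.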
ELG1 repair inh – inhibitors of ELG1-dependent DNA repair in HEK293T cells; HEK293T ELG1-luciferase reporter, luminescence, 16 h; DNA damage induced by 5-fluorouridine; Potency, µM (top dose mostly 46.1 µM), inactives show at the top dose activity change, negative = inhibition, hits mostly inhibitors; 2.3% of 330,000 active; AID 504467; further: potency means the concentration at half of the fitted maximal effect; on the % scale 0 is the no-effect control and ±100 the full control effect; nearly all actives have a fitted effect of over 55% in size
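Quantitative HTS, concentration-response format. 2,000 cells/well co-treated with 5-fluorouridine and compound, 16 hr in 5% CO2 at 37 °C; ONE-Glo luminescence read after 30 min.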
p53 reactivation – mutant p53 re-activation in reporter cells; H1299 p53-A138V BP100-luciferase reporter, luminescence, 24 h; Potency, µM (highest dose often 92.2 µM), without a hit: at the top dose activity change, positive = activation, usual class: activators; 0.063% of 320,000 active; AID 504706; further: potency means the concentration at half of the fitted maximal effect; % of control where 0% means no effect; nearly all actives have a fitted effect of over 45% in size
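H1299 (p53-null), stable ts p53-A138V + BP100-Luc; 1000 cells/well, Opti-MEM/10% FBS; cpd 4 pt, 1:5; 24 h, 37 deg C, 5% CO2; detection reagent 10 min RT; luminescence.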
BRCA1 expr act – BRCA1 expression activation | MCF7-BRCA1-FFLuc reporter, luminescence, 48 h; response scale: scaled: vehicle 0%, 10 µM genistein 100% | Potency, µM (top dose mostly 46.1 µM), for the others: at the top dose activation, hits mostly activators | 1.1% of 380,000 active; further: potency means the concentration at half of the fitted maximal effect; nearly all actives have a fitted effect of over 80% in size
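Using MCF7 cells harboring a BRCA1 firefly luciferase reporter, plated 2 h before compound pinning, the screen measured luminescence after 48 h incubation. Responses were normalized to DMSO and 10 microM genistein, then fitted for concentration-effect.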
RORgamma inh – blocks mouse ROR gamma transcriptional activity. Drosophila S2 Gal4-RORgamma UAS-luciferase reporter, 20 h. Potency, µM (series often up to 53.6 µM), inactives show top-dose activity change, negative = inhibition, actives largely listed as inhibitors. 5.4% of 310,000 active. P51450; further: potency means the concentration at half of the fitted maximal effect; on the % scale 0 is the no-effect control and ±100 the full control effect; nearly all actives have a fitted effect of over 60% in size
Target sequence (P51450 whole entry, looked up, the tested form may be a part): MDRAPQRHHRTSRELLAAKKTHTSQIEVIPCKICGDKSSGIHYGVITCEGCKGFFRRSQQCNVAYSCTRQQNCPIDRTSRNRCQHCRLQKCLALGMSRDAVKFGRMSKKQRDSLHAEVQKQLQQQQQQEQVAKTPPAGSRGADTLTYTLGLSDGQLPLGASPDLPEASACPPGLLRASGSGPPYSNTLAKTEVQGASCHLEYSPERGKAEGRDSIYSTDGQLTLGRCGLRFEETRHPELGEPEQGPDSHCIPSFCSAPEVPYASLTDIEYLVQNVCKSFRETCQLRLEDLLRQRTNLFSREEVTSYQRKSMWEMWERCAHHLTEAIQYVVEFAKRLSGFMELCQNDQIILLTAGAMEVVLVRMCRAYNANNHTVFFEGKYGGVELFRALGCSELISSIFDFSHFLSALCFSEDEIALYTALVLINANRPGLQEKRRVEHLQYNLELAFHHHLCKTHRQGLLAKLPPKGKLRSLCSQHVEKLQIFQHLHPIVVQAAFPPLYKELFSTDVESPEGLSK
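Drosophila S2 cells stably expressing Gal4-DBD/mouse RORγ fusion under metallothionein promoter plus UAS-luciferase; compound 1 h, then 700 uM CuSO4 induction for 20 h at ambient temperature; inhibition read as reduced luminescence.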
Gal4-VP16 FLuc – counter-screen for ROR gamma inhibitors: Gal4-VP16 reporter. Drosophila S2 Gal4-VP16 UAS-luciferase, luminescence, 20 h. Potency, µM (series often up to 53.6 µM), inactives show at the highest dose activity, negative = inhibition, hits mostly inhibitors. 3.5% of 310,000 active;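 further: Gal4-VP16 expression switched on by copper sulfate through the metallothionein promoter; potency means the concentration at half of the fitted maximal effect; on the % scale 0 is the no-effect control and ±100 the full control effect; nearly all actives have a fitted effect of over 50% in size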
* marks the source's active call; other numbers are inactive results; ? = inconclusive; nt = not tested or not shown; [ ] = dose if it differs, or a comment. Unless noted, the call rests on the fitted dose curve; in most records, active means well fitted curve in the direction sought with a large enough effect; inconclusive means small, poorly fitted or top-dose-only effect, or another doubt; inactive means no such curve, though single readings can be large; an effect the other way counts as inactive or inconclusive.

SMILES	Giardia killer	ELG1 repair inh	p53 reactivation	BRCA1 expr act	RORgamma inh	Gal4-VP16 FLuc
Nc1c(C(=O)Nc2nccs2)sc2nc(-c3cccs3)cc(C(F)(F)F)c12	5	0%	5%	-49%	?	10µM*
O=C(NC1CC1)c1cccc(-c2cncc3nccn23)c1	nt	nt	nt	5%	nt	nt
CCOc1ccc2[nH]c3c(NCCO)ncnc3c2c1	14	29%	5%	54%	3%	-4%
CC(=O)c1ccc(N2CCN(C(=O)CNC(=O)c3ccc(Br)o3)CC2)cc1	nt	nt	nt	0%	nt	nt
O=C(Nc1ncc(Cl)cn1)c1cccs1	-15	?	13%	13µM*	17%	10%
COC(=O)[C@H]1[C@H]2C[C@@H]3c4[nH]c5cc(OC)ccc5c4CCN3C[C@H]2C[C@@H](OC(=O)c2cc(OC)c(OC)c(OC)c2)[C@@H]1OC	11	10µM*	1%	0%	-26%	3%
Cc1cc2cc(CNC(=S)Nc3ccc(OC(F)F)cc3)ccc2[nH]1	-21	-2%	4%	-21%	13µM*	22µM*
COC(=O)c1cccc(NC(=S)NCc2ccc(F)cc2)c1	-6	-9%	-5%	16%	10µM*	?
CCOC(=O)C1=C(CC)Nc2ccccc2N=C1NC(=O)Nc1ccc(Cl)c(Cl)c1	-4	18µM*	3%	-56%	-15%	?
O=C(CSc1nnc2scc(-c3ccccc3)n12)Nc1nsc(-c2ccccc2)n1	7	9.2µM*	-6%	-56%	15%	?
COc1ccc(N(CC(=O)NCCC2=CCCCC2)S(=O)(=O)c2ccc(C)cc2)cc1OC	-15	15µM*	4%	-23%	-11%	19%[10 µM]
Cc1cc(C)nc(Sc2ncnc(N)c2[N+](=O)[O-])n1	5	?	-12%	-86%	6.3µM*	8.9µM*
Cc1oc2c(c(C)cc3oc(=O)c(CC(=O)NCCCN4CCCC4=O)c(C)c32)c1C	-11	-11%	7%	-9%	-23%	-9%
CCN1CCN(C(=S)NCC2CCCO2)CC1 (centres undefined)	18	-3%	-1%	-7%	-14%	-7%
CCN(CC(=O)Nc1ccccc1OC)C(=O)c1ccc2[nH]c3c(c2c1)CC(C)CC3 (centres undefined)	13	?	-2%	-17%	nt	nt
COc1cc(Nc2c3c(nc4ccccc24)CCCC3)cc(OC)c1OC	57	?	-1%	-61%	11µM*	9%
COc1cccc(-c2cc(C(F)(F)F)nc(-n3cc(Cl)cn3)n2)c1	3	?	-2%	-20%	-9%	0%
O=C(/C=C/C=C/c1ccccc1)c1ccco1	6	0%	22µM*	96%	26%	4%
CCOc1ccc(C2C(C#N)=C(N)N(c3sc4c(c3C#N)CCCC4)C3=C2C(=O)CCC3)cc1 (centres undefined)	10	2%	-9%	-42%	5%	-5%
Cc1ccc(-c2cc(=O)c3cc(C)ccc3[nH]2)cc1	?	?	22µM*	-8%	10µM*	16µM*
O=C(CCS(=O)(=O)c1ccc(F)cc1)Nc1nnc(-c2cccs2)o1	-2	3%	-20%	-38%	nt	nt
CC(=O)c1ccc(N2CCN(Cc3nc(Cc4ccccc4)no3)CC2)cc1	-15	?	-5%	-18%	3.5µM*	?
CC(=O)c1ccc(N2CCN(C(=O)CCCn3c(=O)[nH]c4ccc(Br)cc4c3=O)CC2)cc1	-13	18µM*	-5%	-14%	?	-9%
Cc1ccc(NC(=O)CNc2cccc(Br)c2)cc1S(=O)(=O)N1CCOCC1	10	23µM*	-1%	-36%	nt	nt
S=C(NCc1ccco1)Nc1ccc(Cl)cc1Cl	-22	?	?	7.9µM*	11µM*	?
SMILES	Giardia killer	ELG1 repair inh	p53 reactivation	BRCA1 expr act	RORgamma inh	Gal4-VP16 FLuc
COc1ccc(-c2cc(C(F)(F)F)nc(-n3cc(Cl)cn3)n2)cc1	-15	23µM*	5%	-30%	?	?
COc1ccc(-n2c(=O)c(CCC(=O)N3CCN(c4ccccc4O)CC3)nc3ccccc32)cc1	18	?	-7%	-44%	nt	nt
Cc1ccc(-n2[nH]c(C)c(/C=N/n3c(C)nc4ccccc4c3=O)c2=O)cc1	8	-13%	8%	-35%	18µM*	?
Cc1ccc(SCc2nc(-c3ccccn3)no2)cc1	-4	?	?	5µM*	18%	16%
Nc1c(N(Cc2ccco2)C(=O)c2cccc(Cl)c2)c(=O)[nH]c(=O)n1Cc1ccccc1	-6	0%	2%	-8%	nt	nt
CCCCCn1c(=O)[nH]c2cc(C(=O)N3CCN(c4ccc(C(C)=O)cc4)CC3)ccc2c1=O	-5	5.8µM*	7%	-73%	42%	?
c1csc(CNCc2ccncc2)c1	-4	3%	1%	42%	-14%	-1%
O=C(NCc1nnc(SCc2ccc(F)cc2)n1-c1ccccc1)C12CC3CC(CC(C3)C1)C2	-2	?	3%	-42%	-3%	?
Cc1cccc(NC(=S)NCc2ccccn2)c1	14	9%	0%	40%	5µM*	?
CC(C)(C)c1ccc(C(=O)Nc2nnc(SCC(=O)NCC3CCCO3)s2)cc1 (centres undefined)	-93*	?	18%	-43%	?	7.1µM*
CN(C)S(=O)(=O)c1ccc(C(=O)NCc2cccs2)cc1	-11	4%	-5%	21%	3%	-3%
CCCCC(=O)NNC(=S)NC(=O)c1ccc(C)cc1	-4	-13%	9%	-18%	4.5µM*	18µM*
CNC(=S)NCCCc1ccccc1	25	8%	16%	-4%	16µM*	?
Cc1cc(C)c2c(N)c(C(=O)Nc3nccs3)sc2n1	?	?	5%	-93%	?	?
CS(=O)(=O)c1cccc(C(=O)Nc2ccc(S(=O)(=O)N3CCCCC3)cc2)c1	6	?	-4%	-31%	nt	nt
COc1cc(OC)cc(C2=Cc3ccc(OC)cc3C(CC(C)=O)N2c2ccc(-c3cccs3)cc2)c1 (centres undefined)	nt	nt	nt	-42%	nt	nt
O=C(/C=C/c1ccco1)Nc1ccc(S(=O)(=O)N2CCOCC2)cc1	-15	5%	-1%	-21%	9%	-11%
CCOC(=O)c1ccc(-n2c(O)c(/C=N/NC(=O)C3COc4ccccc4O3)c3ccccc3c2=O)cc1 (centres undefined)	-1	-13%	6%	-61%	2.5µM*	2.8µM*
COc1ccccc1N1CCN(C(=O)c2sc3nc(-c4ccc(F)cc4)cn3c2C)CC1	-5	18µM*	-8%	-39%	33%	-11%
CN1CCN(CCn2c(=S)[nH]c3ccccc3c2=O)CC1	-12	15%	0%	-1%	-8%	5%
